Results taken from PubChem BioAssay (NCATS).
Results filed as inconclusive are left out. Active and inactive are the calls of the source. Unless noted, the call rests on the fitted dose curve; in most records, active means well fitted curve in the direction sought with a large enough effect; inconclusive means small, poorly fitted or top-dose-only effect, or another doubt; inactive means no such curve, though single readings can be large; an effect the other way counts as inactive or inconclusive.

Columns and labels:
[1] = molecular target: Glucocorticoid receptor (Homo sapiens) (UniProt P04150); assay: GR-GFP Redistribution (AID 450;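 active means compounds whose dose series gives a full or clear partial fitted curve of increased nuclear translocation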; further: potency means the concentration at half of the fitted maximal effect); conditions: U2OS GR-GFP nuclear translocation, laser cytometry, 2 h
Glucocorticoid receptor (Homo sapiens), sequence (P04150 whole entry, looked up, the tested form may be a part): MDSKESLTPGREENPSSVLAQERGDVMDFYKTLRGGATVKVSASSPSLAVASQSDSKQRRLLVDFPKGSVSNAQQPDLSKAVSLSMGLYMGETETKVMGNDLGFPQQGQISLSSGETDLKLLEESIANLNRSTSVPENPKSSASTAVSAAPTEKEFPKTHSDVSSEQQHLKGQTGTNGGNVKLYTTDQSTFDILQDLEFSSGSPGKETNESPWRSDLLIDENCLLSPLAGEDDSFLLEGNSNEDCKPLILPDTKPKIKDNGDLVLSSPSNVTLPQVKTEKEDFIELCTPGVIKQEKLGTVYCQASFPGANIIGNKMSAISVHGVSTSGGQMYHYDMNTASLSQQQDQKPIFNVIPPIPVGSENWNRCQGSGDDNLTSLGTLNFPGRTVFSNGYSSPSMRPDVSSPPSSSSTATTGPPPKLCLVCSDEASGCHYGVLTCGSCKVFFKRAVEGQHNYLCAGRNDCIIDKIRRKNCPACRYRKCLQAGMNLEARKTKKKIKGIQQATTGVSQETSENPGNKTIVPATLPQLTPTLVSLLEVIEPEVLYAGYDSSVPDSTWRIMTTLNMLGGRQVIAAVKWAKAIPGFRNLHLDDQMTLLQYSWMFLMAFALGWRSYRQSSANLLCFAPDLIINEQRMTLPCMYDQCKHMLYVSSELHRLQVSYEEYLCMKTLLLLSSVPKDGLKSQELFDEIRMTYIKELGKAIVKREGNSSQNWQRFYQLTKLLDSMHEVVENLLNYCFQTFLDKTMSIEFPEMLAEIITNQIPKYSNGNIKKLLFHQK

[2] = molecular target: Glucocorticoid receptor (Homo sapiens) (UniProt P04150); assay: GR-EFC Redistribution (AID 451; calls by dose curve; further: potency means the concentration at half of the fitted maximal effect); conditions: CHO-K1 GR-EFC translocation, beta-gal luminescence, 2 h
In short: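 Translocation of GR-ED fusion to nuclear EA restores b-gal, read by luminescence after 1 h room-temperature detection. Engineered CHO-K1 biosensor cells, 1,000/well, exposed 2 h at 37 C to titrations up to 46 uM final.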

[3] = molecular target: Mitogen-activated protein kinase 10 (Mus musculus) (UniProt Q61831); assay: JNK3 AlphaScreen Assay (AID 530; active means well fitted curve in either direction with a large enough effect, not every such curve was filed as active;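 further: kinase came from lysate of stimulated human HepG2 cells; signal reports phosphorylation of biotinylated GST-cJun 1-79 at Ser73 with 10 µM ATP; on the % scale 0 is the no-effect control and ±100 the full control effect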); conditions: JNK3 lysate, c-Jun phosphorylation; series mostly up to 57.1 µM
In short: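 Room-temperature AlphaScreen kinase assay; pre-activated HepG2 lysate as JNK3 source, biotin-GST-cJun(1-79) substrate, 10 uM ATP, compound 15 min preincubation.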

[4] = Cell Viability - NIH 3T3 (AID 541); conditions: NIH 3T3 cell viability, qHTS; activity change, negative = cytotoxicity: at 92.2 µM (top of the series);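 further: cells exposed to compound for 40 hours; plate controls were DMSO alone for no effect and tamoxifen positive control for full effect; nearly all actives have a fitted effect of over 25% in size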
In short: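 AC50 values reflect concentration-dependent loss of intracellular ATP in NIH 3T3 cells after 40 hr treatment in complete culture medium, quantified by luciferase-based luminescence.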

[5] = Cell Viability - SH-SY5Y (AID 544); conditions: SH-SY5Y neuroblastoma cell viability; viability change, negative = cytotoxic: at 92.2 µM (top of the series);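 further: cells exposed to compound for 40 hours; nearly all actives have a fitted effect of over 55% in size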; further: potency means the concentration at half of the fitted maximal effect;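 on viability change, negative = cytotoxic: 0% = DMSO alone and -100% = 100 µM tamoxifen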
In short: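 Cytotoxicity is scored as a concentration-dependent fall in intracellular ATP in human SH-SY5Y cells treated 40 hr in complete culture medium. Potency is expressed as AC50 from a Hill equation fit.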

[6] = Cell Viability - Renal Proximal Tubule (AID 545); conditions: renal proximal tubule cells viability, primary cells of rat origin; activity change, negative = cytotoxicity: at 91.7 µM (top of the series);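 further: cells exposed to compound for 40 hours; nearly all actives have a fitted effect of over 40% in size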; further: potency means the concentration at half of the fitted maximal effect;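 on activity change, negative = cytotoxicity: 0% = DMSO only and -100% = 100 µM tamoxifen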
In short: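 Rat kidney proximal tubule cells, freshly isolated; 1000 cells/well, 5 hr settle, compound 40 hr 37 °C. CellTiter-Glo 20 min RT, luminescence read. AC50 by standard Hill fit.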

[7] = Cell Viability - Mesenchymal (AID 546); conditions: mesenchymal cells viability, qHTS; activity change, negative = cytotoxicity: at 91.7 µM (top of the series);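 further: cells exposed to compound for 40 hours before reading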; further: potency means the concentration at half of the fitted maximal effect;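 on activity change, negative = cytotoxicity: 0% = DMSO only and -100% = 100 µM tamoxifen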
In short: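 AC50 values reflect the drop in intracellular ATP in a human kidney mesenchymal line derived from normal glomeruli. Treatment lasts 40 hr at 37 °C in complete medium, and the signal comes from CellTiter-Glo luminescence.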

[8] = Cell Viability - N2a (AID 540); conditions: N2a mouse neuroblastoma cell viability; activity change, negative = cytotoxicity: at 92.2 µM (top of the series);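 further: cells exposed to compound for 40 h at 37 °C; nearly all actives have a fitted effect of over 45% in size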; further: potency means the concentration at half of the fitted maximal effect;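 on activity change, negative = cytotoxicity: plate controls were DMSO alone for no effect and tamoxifen control for full effect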
In short: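 First, 1500 N2a cells per well incubate 5 hr at 37 °C; next, compounds are added and incubated 40 hr at 37 °C; finally CellTiter-Glo is added and luminescence read after 20 min, with AC50 derived by Hill modeling.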

[9] = Cell Viability - HUV-EC-C (AID 542); conditions: HUV-EC-C endothelial cell viability, qHTS; series mostly up to 92.2 µM;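 further: cells exposed to compound for 40 hours; nearly all actives have a fitted effect of over 35% in size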; further: potency means the concentration at half of the fitted maximal effect; on activity change, negative = cytotoxicity: on the % scale 0 is the no-effect control and ±100 the full control effect
In short: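 Decrease in cellular ATP, quantified by luciferase luminescence, reflects toxicity in normal human vascular endothelial HUV-EC-C cells given compound for 40 hr in complete culture medium. Values are AC50s from concentration-response curves.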

[10] = Cell Viability - H-4-II-E (AID 543); conditions: H-4-II-E rat hepatoma viability; series mostly up to 92.2 µM;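 further: cells exposed to compound for 40 hours; nearly all actives have a fitted effect of over 35% in size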; further: potency means the concentration at half of the fitted maximal effect
In short: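 Here, cytotoxicity is measured in the rat hepatoma line H-4-II-E as loss of intracellular ATP after 40 hr compound treatment, detected by luciferase luminescence.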

CC1(C)O[C@@H]2C[C@H]3[C@@H]4C[C@H](F)C5=CC(=O)C=C[C@]5(C)[C@@]4(F)[C@@H](O)C[C@]3(C)[C@]2(C(=O)CO)O1
active: Potency [1] 0.000728 µM

CCOC(=O)NNc1nncc2ccccc12
inactive: Potency [1] > 20.6 µM | Potency [2] > 20.6 µM | outcome [3]

CC(=O)OCC[N+](C)(C)C
inactive: Potency [1] > 20.6 µM

CC(C)(C)c1ccc(O)c(O)c1
active: activity change, negative = cytotoxicity [4] -146% | Potency [5] 12.6 µM | activity change, negative = cytotoxicity [6] -98.1% | activity change, negative = cytotoxicity [7] -100%
inactive: outcome [3]

OCc1c[nH]c2ccccc12
inactive: outcome [3] | Potency [8] | activity change, negative = cytotoxicity [4] 0.242% | Potency [9] | Potency [10] | Potency [5] | Potency [7]

Brc1ccccc1-c1ccccc1
inactive: outcome [3] | Potency [8] | activity change, negative = cytotoxicity [4] 3.13% | Potency [9] | Potency [10] | Potency [5] | Potency [6] | Potency [7]

CC(=O)OC/C=C(C)/C=C/C=C(C)/C=C/C1=C(C)CCCC1(C)C
active: activity change, negative = cytotoxicity [4] -114% | viability change, negative = cytotoxic [5] -99.5%
inactive: outcome [3] | Potency [8] | Potency [9] | Potency [7]

Nc1ccc(O)cc1
inactive: outcome [3]
active: Potency [8] 31.6 µM | activity change, negative = cytotoxicity [4] -133% | Potency [9] 31.6 µM | Potency [10] 39.8 µM | Potency [5] 25.1 µM | Potency [6] 25.1 µM | Potency [7] 31.6 µM

Nc1c2ccccc2nc2ccccc12
active: activity change, negative = cytotoxicity [8] -89.3% | activity change, negative = cytotoxicity [4] -137% | Potency [9] 15.8 µM | Potency [10] 15.8 µM | Potency [5] 7.94 µM | Potency [6] 31.6 µM
inactive: outcome [3]

O=C(NO)c1ccccc1
inactive: outcome [3] | Potency [8] | Potency [9] | Potency [10] | Potency [5] | Potency [6] | Potency [7]
